From PubChem BioAssay (NCATS) come the findings set out here.

Inconclusive results are not listed. Unmarked numbers belong to inactive results. Calls of active or inactive are those of the source. The call rests on the fitted dose curve; in most records, active means well fitted inhibition curve with a large enough effect; inconclusive means small, poorly fitted or top-dose-only effect; inactive means no such curve, though single readings can be large or run the other way.
Potency means the concentration at half of the fitted maximal effect.

One experiment in a line: BET inhibitor-based combinations targeting novel dependencies in MECOM-rearranged (r) AML: OCI-AML3 cell line (AID 2202232). Further: nearly all actives have a fitted effect of over 35% in size.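 On viability (% of control): plate controls were DMSO vehicle wells for no effect and wells without cells for full effect.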 As to conditions: CellTiter-Glo luminescence, 48 h; Potency: OCI-AML3 viability; series mostly up to 46 µM; viability (% of control): at the top concentration. Put shortly:
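500 cells/well; 11-pt dose curve; 48 h, standard incubator; CellTiter-Glo luminescence after 15 min RT; DMSO/empty-well normalization; AUC plus Z-AUC (mean-centered within each line).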
Regarding `CCOC(=O)N1c2ccc(C(F)(F)F)cc2[C@@H](N(Cc2cc(C(F)(F)F)cc(C(F)(F)F)c2)C(=O)OC)C[C@H]1CC`, the Potency is 4.68 µM (active).
On to `Cc1c(C(=O)NN2CCCCC2)nn(-c2ccc(Cl)cc2Cl)c1-c1ccc(Cl)cc1`, for which the “viability (% of control)” value is 79.2%.
On to `CC(=O)Oc1ccccc1C(=O)Nc1ncc([N+](=O)[O-])s1`, for which the Potency is 18.6 µM (active).
Consider `CNC(=O)c1cc(COc2nnc(Nc3ccc(Cl)cc3)c3ccoc23)ccn1`, for which the “viability (% of control)” value was 93.9%.
Still for that read-out and setting: under `Cc1ccc(C(C)(O)c2nc3ccccc3s2)c(C)c1` (configuration not stated) stands 99.3%; under `CC1(C)CCC(C)(C)c2cc(NC(=O)c3ccc(C(=O)O)cc3)ccc21`, 68.3%.
In the case of `Cc1[nH]nc2ccc(-c3cncc(OC[C@@H](N)Cc4ccccc4)c3)cc12`, the Potency was 1.18 µM (active).
As for `CCOC(=O)c1ccc(OC(=O)CCCCCN=C(N)N)cc1`, the “viability (% of control)” value is 69.3%.
As to `C[C@H](NC(=O)[C@@H](O)c1cc(F)cc(F)c1)C(=O)N[C@@H]1C(=O)N(C)c2ccccc2-c2ccccc21`, the “viability (% of control)” value is 103%.
With `C[C@]1(c2nc3c(C(N)=O)cccc3[nH]2)CCCN1`, the Potency was 8.33 µM (active).
For the compound `O=C(Cc1cccc(OC(F)(F)F)c1)Nc1ccc(CCCCc2nnc(NC(=O)Cc3ccccn3)s2)nn1`, the “viability (% of control)” value is 60.4%.
Turning to `OC[C@H](Cc1ccccc1)Nc1nc(Oc2ccc3c(c2)CCC3)nc2c1ncn2Cc1ccc(-c2ccccc2)cc1`, the Potency is 8.33 µM (active).
Take `NC(=O)[C@@H](CCC(F)(F)F)N(Cc1ccc(-c2ncon2)cc1F)S(=O)(=O)c1ccc(Cl)cc1`: the “viability (% of control)” value is 80.1%.
Consider `COc1cc2c(cc1Cc1cccc(Cl)c1F)c(=O)c(C(=O)O)cn2[C@H](CO)C(C)C`, for which the Potency was 16.6 µM (active).
Still for that read-out and setting: under `Cn1c(Nc2ccc(C(F)(F)F)cc2)nc2cc(Oc3ccnc(-c4ncc(C(F)(F)F)[nH]4)c3)ccc21` stands 2.95 µM (active); under `O=c1cc(-c2ccccc2)oc2cc(O)c(O)c(O)c12`, 7.42 µM (active).
As to `O=P(O)(O)C(O)(Cn1ccnc1)P(=O)(O)O`, the viability (% of control) was 121% [at 5.12 µM].
As for `CC(C)(C)c1cnc(CSc2cnc(NC(=O)C3CCNCC3)s2)o1`, the Potency is 0.372 µM (active).
For the compound `c1cc(-c2sc(-c3ccncc3)c(-c3ccncc3)c2-c2ccncc2)ccn1`, the “viability (% of control)” value is 89.9%.

The nature of a further experiment: BET inhibitor-based combinations targeting novel dependencies in MECOM-rearranged (r) AML: MV-4-11 cell line (AID 2202233). Further: nearly all actives have a fitted effect of over 45% in size.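 On viability, % of control: plate controls were DMSO for no effect and blank wells for full effect.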 As to conditions: MV-4-11 AML viability, CellTiter-Glo luminescence, 48 h; series mostly up to 46 µM; viability, % of control: at the top concentration. Put shortly: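 Cells were plated at 500 per well and exposed to each drug across an 11-point dose range for 48 hr at standard incubator conditions. Viability was read by CellTiter-Glo luminescence, and activity was expressed as AUC and per-cell-line Z-transformed AUC.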
(In ATP-based viability assays light output follows the ATP content of the culture.)
For the compound `C#CCC(Cc1cnc2nc(N)nc(N)c2n1)c1ccc(C(=O)N[C@@H](CCC(=O)O)C(=O)O)cc1` (some centres not stated), the Potency was 0.0053 µM (active).
On to `O=C(O)[C@H](O)[C@@H](O)[C@H](O[C@@H]1O[C@H](CO)[C@H](O)[C@H](O)[C@H]1O)[C@H](O)CO`, for which the “viability, % of control” value was 113%.
`O=c1c(O)c(-c2ccc(O)c(O)c2)oc2cc(O)ccc12`: the Potency was 2.63 µM (active).
On the same count and under the same terms, the result for `COc1ccc(-c2cc(=O)c3c(O)cc(O)cc3o2)cc1O` reads 5.25 µM (active).
`CC(=O)SCC(Cc1ccccc1)C(=O)NCC(=O)OCc1ccccc1` (configuration not stated): the “viability, % of control” value is 96%.
As to `CC[C@@]1([C@@H]2O[C@@H]([C@H]3O[C@@](O)(CO)[C@H](C)C[C@H]3C)C[C@H]2C)CC[C@H]([C@]2(C)CC[C@]3(C[C@H](O)[C@@H](C)[C@@H]([C@@H](C)[C@@H](OC)[C@H](C)C(=O)O)O3)O2)O1`, the Potency is 0.574 µM (active).
Still for that read-out and setting: the result for `Oc1cccc(-c2nc(N3CCOCC3)c3oc4ncccc4c3n2)c1` reads 0.0525 µM (active); that for `O=C(O)Cc1cccc(OCCCN(Cc2cccc(C(F)(F)F)c2Cl)CC(c2ccccc2)c2ccccc2)c1`, 20.9 µM (active).
On the same count and under the same terms, under `C#Cc1cccc(Nc2ncnc3cc(OCCOC)c(OCCO)cc23)c1` stands 2.63 µM (active).
On the same count and under the same terms, under `CCn1c(-c2nonc2N)nc2cnc(Oc3cccc(NC(=O)c4ccc(OCCN5CCOCC5)cc4)c3)cc21` stands 0.332 µM (active); under `CCCCCCOC(=O)NC(=N)c1ccc(NCc2nc3cc(C(=O)N(CCC(=O)OCC)c4ccccn4)ccc3n2C)cc1`, 8.33 µM (active); under `COc1ccc(Nc2cc(-c3cnc(N)nc3)nc(N3CCOCC3)n2)cn1`, 5.25 µM (active).
`CCc1nc(N)nc(N)c1-c1ccc(Cl)cc1`: the Potency is 14.8 µM (active).
In the case of `O=C(Nc1ccccc1Br)N[C@@H]1CCN(c2ccc(C(F)(F)F)cn2)C1`, the “viability, % of control” value was 99.3%.
Regarding `C=C1C(=O)OC(CCCCCCCC)C1C(=O)O` (configuration not stated), the “viability, % of control” value is 93.6%.
Take `O=C1CCc2ccc(OCCCCN3CCN(c4cccc(Cl)c4Cl)CC3)cc2N1`: the Potency is 16.6 µM (active).
Take `CCCc1nc2c(C)cc(-c3nc4ccccc4n3C)cc2n1Cc1ccc(-c2ccccc2C(=O)O)cc1`: the “viability, % of control” value was 146%.
As to `NC(=O)N1CCC(CC(=O)N2CCC([C@H]3c4ncc(Br)cc4CCc4cc(Cl)cc(Br)c43)CC2)CC1`, the Potency was 16.6 µM (active).
